Hits are enriched below; roughly 1.6% of the tested compounds scored in any of these assays.
PERK inh – blocks human PERK kinase | 220,000 compounds, 0.17% hits | inhibition, % at 5.6 µM | CHO PERK-DD fusion, SEAP luminescence translation reporter;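 active = inhibition above the mean inhibition of all tested compounds plus 3 SD, set separately per screening campaign, cut at about 2.9% in these data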;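 note: PERK kinase domain activated by AP20187 dimerizer at 100 nM; 0% = DMSO with dimerizer and 100% = rapamycin at 8.4 µM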
eIF4E-4G inh – eIF4E/eIF4G interaction inhibition in translation initiation | P63073+Q04637 | TR-FRET eIF4E-eIF4GI(517-606) binding, 2 h | inhibition, % at 21.7 µM | 220,000 compounds, 0.37% hits;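 active = inhibition above about 30%, limit read from the data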;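 note: 0% = full FRET control wells and 100% = background wells lacking eIF4GI fragment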
PABP FP inh – blocks human PABP binding to poly(A) RNA. inhibition, % at 35 µM. fluorescence polarization. 290,000 compounds, 1% hits. AID 2014. P11940;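 note: calls also rest on retests at 20 µM and on dose response follow-up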
Target sequence (P11940 whole entry, looked up): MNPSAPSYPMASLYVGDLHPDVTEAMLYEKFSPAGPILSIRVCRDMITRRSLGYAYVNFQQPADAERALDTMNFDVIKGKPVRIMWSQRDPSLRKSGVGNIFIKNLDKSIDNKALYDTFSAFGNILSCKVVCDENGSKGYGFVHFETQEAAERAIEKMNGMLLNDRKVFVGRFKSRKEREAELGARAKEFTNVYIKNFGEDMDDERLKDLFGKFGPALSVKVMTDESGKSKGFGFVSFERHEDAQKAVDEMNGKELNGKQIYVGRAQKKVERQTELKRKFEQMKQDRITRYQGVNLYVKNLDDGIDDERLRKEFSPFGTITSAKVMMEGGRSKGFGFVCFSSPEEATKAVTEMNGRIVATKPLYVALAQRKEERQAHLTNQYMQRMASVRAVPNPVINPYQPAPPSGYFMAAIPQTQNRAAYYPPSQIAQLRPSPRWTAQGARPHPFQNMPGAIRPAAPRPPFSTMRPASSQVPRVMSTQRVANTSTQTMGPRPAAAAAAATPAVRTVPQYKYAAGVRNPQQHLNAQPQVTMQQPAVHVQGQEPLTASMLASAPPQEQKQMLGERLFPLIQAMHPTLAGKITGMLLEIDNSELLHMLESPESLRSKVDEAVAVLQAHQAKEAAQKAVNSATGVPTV
eIF4H FP inh – inhibitors of RNA binding by human eIF4H; 290,000 compounds, 0.94% hits; AID 2012; Q15056; inhibition, % at 35 µM; eIF4H fluorescence polarization binding assay;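 note: calls also rest on retests at 20 µM and on dose response follow-up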
PABP1 MLLE inh – blocks PAM2 peptide binding to the PABP1 MLLE domain | inhibition, % at 20 µM | P11940 | GST-MLLE / FITC-PAM2 fluorescence polarization | AID 588489 | 360,000 compounds, 0.36% hits; in the data active = inhibition above about 35%, passing the limit was not always enough;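 note: plate controls were DMSO wells with GST-MLLE for no effect and wells lacking GST-MLLE protein for full effect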
Numbers without * were called inactive; ? = inconclusive; · = not tested or not shown; + = active, no number; [ ] = remark or other dose. Unless noted, the rule behind the calls is not given here.

SMILES	PERK inh	eIF4E-4G inh	PABP FP inh	eIF4H FP inh	PABP1 MLLE inh
Cc1ccnc(SCc2cc(=O)c(OC(=O)c3ccco3)co2)n1	0.9	4.5	98.1*	7.6*	-1.7
COc1cc(NS(=O)(=O)c2ccc(NC(=S)NC(=O)c3ccco3)cc2)nc(OC)n1	0.4	-7.3	2.3	-1.9	37.9
O=C(CCS(=O)(=O)c1ccc(Br)cc1)NCc1ccc(F)cc1	·	·	28.6	87.2*	6.4
O=C1/C(=C\c2ccc(Br)o2)SC(=Nc2ccccc2)N1c1ccccc1	0.2	5.6	12.1*	55.0*	8.5
O=C(NCC(=O)N1CCCC(C(F)(F)F)C1)c1cccs1 (stereo unspecified)	·	·	·	·	5.8
O=S(=O)(NC1CCC(NS(=O)(=O)c2c(F)cccc2F)CC1)c1ccc2c(c1)OCCO2 (stereo unspecified)	·	·	·	·	19.2
COCCN=c1scc(-c2ccco2)n1/N=C/c1ccc(O)c(O)c1O	0.9	44.7*	4.6*	?	19.2
O=c1[nH]nc(CNc2ccc(O)cc2)c2ccccc12	0.0	6.0	55.0*	59.0*	6.3
O=C1/C(=C/c2ccco2)SC(=S)N1C1CCS(=O)(=O)C1 (stereo unspecified)	-0.2	-2.2	+	99.0	34.8
Cc1ccc(CNC(=O)CCS(=O)(=O)c2ccc(Br)cc2)cc1	1.3	3.5	10.7	87.7	-10.1
CC1(C2CC2)NC(=O)NC1=O (stereo unspecified)	0.1	90.0*[fluorescence artefact?]	1.1	-5.9	-5.7
COc1ccc(Br)cc1CNCC1CCCO1 (stereo unspecified)	·	·	-3.1	-0.9	-4.7
CCOC(=O)c1csc(NC(=O)CSc2nnnn2-c2ccc(OC)cc2)n1	0.9	3.4	9.1	-4.8	-0.2
CCCC1CC(C)(/C(C)=N\NC(N)=S)OC1=O (stereo unspecified)	-0.5	3.3	-6.7	-3.5	-1.8
Cc1ccc(C(=O)Nc2ccc(F)cc2)cc1NC1=NC2CS(=O)(=O)CC2S1 (stereo unspecified)	·	·	2.5	-2.5	-80.0
CC(=O)N1CCN(c2ccc(NC(=O)c3ccc(Cl)c([N+](=O)[O-])c3)cc2)CC1	·	·	-8.9	-14.4	0.6
CC1=C/C(=N\NC(=O)c2cccs2)CC(C)(C)C1	0.4	1.3	-0.7	-5.1	-10.9
CC(=O)c1sc2nc(CSc3nnnn3-c3ccccc3)[nH]c(=O)c2c1C	0.1	31.4*	-0.5	?	-135.1
CC(=O)Nc1ccc2nc3ccccc3nc2c1	0.1	-1.4	35.9	34.7	41.6*
O=C(Cc1cnn(-c2ccccc2)c1)c1ccc(O)c(O)c1O	-0.5	5.5	53.5*	85.5*	20.5
N=C1/C(=C/c2ccc(Br)o2)C(=O)N=C2SC(CC(=O)N3CCCC3)=NN12	·	·	·	·	-23.3
O=C(O)c1ccc(C[n+]2c(-c3ccccc3)csc2Nc2ccccc2)cc1	0.5	23.3	11.0	0.6	-6.2
CC1=C(C#N)C(=O)N(C2CCS(=O)(=O)C2)C(=O)/C1=C\c1ccc(C)o1 (stereo unspecified)	0.4	37.7*	?	?	·
O=S(=O)(O)c1cc(O)c2ccc(Nc3ccccc3)cc2c1	·	·	·	·	12.8
Cc1c(-n2c(O)c(C3=c4ccccc4=NC3=O)sc2=O)c(=O)n(-c2ccccc2)n1C	1.3	-2.7	2.1	-7.7	46.9*
SMILES	PERK inh	eIF4E-4G inh	PABP FP inh	eIF4H FP inh	PABP1 MLLE inh
O=C(Nc1cc(-c2ccccc2)[nH]n1)c1ccccc1F	1.4	-5.1	33.9	37.9	1.2
Cn1cccc1/C=C1\CC(C(C)(C)C)C/C(=C\c2cccn2C)C1=O (stereo unspecified)	0.2	-4.5	60.2*	51.2*	-124.2
Cc1ccc(-c2nc3ncccn3c2NC2CCCCC2)o1	-1.1	3.5	51.1*	53.5*	-27.2
Cc1ccc(/C=C2\SC(=S)N(C3CCS(=O)(=O)C3)C2=O)cc1 (stereo unspecified)	0.2	2.1	-2.2	14.0	22.8
N#CCCN(CCC#N)S(=O)(=O)c1ccc(C(=O)Nc2nnc(C3=COCCO3)o2)cc1	0.8	-2.9	9.6*	81.7*	0.6
CCOc1cc([C@@H]2C[C@H]3CN(c4ccccc4)C(=O)[C@]34CCCN24)ccc1OC	-0.1	-0.2	0.4	57.3*	-29.6
N/C(Cc1cccc2ccccc12)=N\OC(=O)c1ccc(Br)o1	0.0	-3.5	-3.3	100.3	·
O=C1c2nc3cc(-c4ccco4)[nH]n3c(=O)c2CN1Cc1ccccc1	1.8	-2.3	85.3*	84.7*	12.4
Cc1[nH]c(=S)c(C#N)c(-c2ccccc2)c1C(=O)Nc1ccccc1	0.3	32.2*	3.0	-7.8	3.6

Screening data from PubChem.
